Experimental findings from PubChem BioAssay AID493170 (National Center for Advancing Translational Sciences (NCATS), 2011) are described below.

Each structure is given as a SMILES string. Inconclusive results are not listed. A call without a number means that no potency is given here. Active and inactive are the calls of the source. The call rests on the fitted dose curve; in most records, active means well fitted inhibition curve with a large enough effect; inconclusive means small, poorly fitted or top-dose-only effect, or effect the other way; inactive means flat fitted curve, though single readings scatter.
Potency means the concentration at half of the fitted maximal effect.

The target of the assay is Ubiquitin carboxyl-terminal hydrolase 2 (Homo sapiens) (UniProt O75604). As to the kind of experiment: Ub-rhodamine 110 based assay for inhibitors Ubiquitin-specific Protease USP2a. Further: nearly all actives have a fitted effect of over 50% in size. To be noted: USP2a Ub-rhodamine110 cleavage, fluorescence; series mostly up to 38.3 µM. Summed up: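 Kinetic fluorescence (485/531 nm) read each minute over 7 min after adding Ub-Rhod110 (150 nM final) to USP2a (5 nM final). The enzyme had 30 min RT exposure to compounds beforehand in Tris pH 8.0 buffer with CaCl2, CHAPS and beta-ME.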
Sequence of Ubiquitin carboxyl-terminal hydrolase 2 (Homo sapiens) (O75604 whole entry, looked up): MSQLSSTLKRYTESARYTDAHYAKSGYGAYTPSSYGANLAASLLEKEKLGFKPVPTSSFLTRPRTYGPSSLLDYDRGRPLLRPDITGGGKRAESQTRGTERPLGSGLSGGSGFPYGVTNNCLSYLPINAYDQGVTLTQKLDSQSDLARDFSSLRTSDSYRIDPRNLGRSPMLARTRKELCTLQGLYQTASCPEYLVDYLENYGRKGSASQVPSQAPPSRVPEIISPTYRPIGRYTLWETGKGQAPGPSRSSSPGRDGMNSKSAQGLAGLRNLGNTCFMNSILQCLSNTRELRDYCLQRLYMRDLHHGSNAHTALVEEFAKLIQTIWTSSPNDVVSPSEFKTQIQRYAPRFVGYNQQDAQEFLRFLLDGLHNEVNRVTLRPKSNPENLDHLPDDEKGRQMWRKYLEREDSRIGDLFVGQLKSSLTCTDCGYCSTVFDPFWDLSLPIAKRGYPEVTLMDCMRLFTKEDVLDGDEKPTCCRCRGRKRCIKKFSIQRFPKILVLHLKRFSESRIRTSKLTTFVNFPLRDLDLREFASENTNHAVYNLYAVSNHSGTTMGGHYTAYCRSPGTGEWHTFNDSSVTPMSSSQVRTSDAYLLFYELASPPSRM
As for `O=C1OC[C@@H]2CCCN2C(=O)[C@@H](CC(=O)N(CCO)Cc2ccccc2)C/C=C\C[C@@H]1Cc1ccc(F)cc1`, the Potency result is “inactive”.
In the case of `CC(C)c1ccc(Nc2nnc(SCC(=O)c3nnc(-c4ccccc4)o3)s2)cc1`, the Potency was 2.82 µM (active).
In the case of `CN=c1scc(-c2ccccc2F)n1/N=C/c1ccc(O)c(O)c1O`, the Potency is 7.08 µM (active).
With `Nc1ccc2nc(-c3ccc(N)c(Cl)c3)[nH]c2c1` the entry was “inactive”; with `O/N=C/c1ccccc1OCc1ccccc1F`, “inactive”; with `Cn1nnnc1Sc1ncnc2scc(-c3ccc4c(c3)OCO4)c12`, “inactive”.
Regarding `CC(C)c1ccc(NC(=O)C(c2ccc3c(c2)OCO3)N2CCCCC2)cc1` (centres undefined), the Potency result is “inactive”.
As for `CCN=C1SC(C(=O)Nc2cccc(OCC)c2)CC(=O)N1CC` (centres undefined), the Potency entry was “inactive”.
As for `CC[C@]12c3[nH]c4cc(-c5ccco5)ccc4c3CCN1C(=O)[C@@H](CC(=O)NC/C=C(\C)CCC=C(C)C)C[C@@H]2C(=O)N1CCN(C(=O)C2CC2)CC1`, the entry is “inactive”.
For `O=c1[nH]c(=S)[nH]c2c1C(c1ccc(Br)cc1)c1c([nH]c(=S)[nH]c1=O)O2`, the Potency was 11.2 µM (active).
With `CCOC(=O)c1c(C)[nH]c(C(=O)COC(=O)CSC)c1C` the entry was “inactive”; with `COc1cc(/C=C/[N+](=O)[O-])ccc1OCc1cccc(C(=O)O)c1`, “inactive”; with `Cc1cc(C(=O)CSc2nnc(Nc3ccccc3F)s2)c(C)n1CC1CCCO1` (centres undefined), “inactive”.
As to `CCOC(=O)C1CCN(C(=O)COC(=O)c2c(C)c(CC)nc3ccccc23)CC1`, the Potency entry is “inactive”.
Turning to `CCC(=O)c1ccc(OCC(=O)NC2CCN(Cc3ccccc3)CC2)cc1`, the Potency result was “inactive”.
With `O=C(CSCc1cnn(-c2ccccc2)c1-n1cccc1)NCC1CCCO1` (centres undefined) the entry was “inactive”; with `C#CCOCCOCCOCCNc1nc(N2CCN(C(=O)CCCCCCCCCCNC(=O)[C@@H](CCSC)n3cc(CCO)nn3)CC2)nc(N2CCN(C(=O)CCCCCCCCCCNC(=O)[C@H](CCCN=C(N)N)n3cc(C[C@@H](C)CC)nn3)CC2)n1`, 10 µM (active).
For the molecule `COc1ccc(O)c(-c2cc(-c3ccc(F)cc3)n[nH]2)c1`, the Potency entry was “inactive”.
With `Cn1c(SCc2nc3ccccc3s2)nnc1-c1cccs1`, the Potency result was “inactive”.
`CCCNC(=O)NCc1ccc(N2CCCC2=O)cc1`: the Potency entry is “inactive”.
As to `Cc1cc(/C=C2\C(=N)N3N=C(c4ccco4)SC3=NC2=O)c(C)n1Cc1ccccc1`, the Potency was 7.08 µM (active).
Take `CCn1c(COc2ccc(C)cc2)nnc1SCC(=O)Nc1ccc2c(c1)OCCO2`: the Potency result was “inactive”.
For `Cc1ccc(NC(=O)c2onc(C)c2Cl)cc1`, the Potency entry is “inactive”.
Take `CCSc1nc(N2CCCCC2)c2c(c1C#N)CCCC2`: the Potency entry is “inactive”.
`CCCCCCCCCCOC(=O)Cn1c(COc2ccc(OC)cc2)[n+](C)c2ccccc21`: the Potency result is “inactive”.
With `Cc1ccc(C(=O)NCCCc2ccccc2)s1`, the Potency result was “inactive”.
Consider `C#CCOCCOCCOCCNc1nc(N2CCN(C(=O)CCCCCCCCCCNC(=O)[C@H](CCCCN)n3cc(CCO)nn3)CC2)nc(N2CCN(C(=O)CCCCCCCCCCNC(=O)[C@H](CCCCN)n3cc(C[C@@H](C)CC)nn3)CC2)n1`, for which the Potency entry was “inactive”.
Consider `Cc1cc(C)c2c(N=CN(C)C)c(C(=O)N3CCN(c4ncccn4)CC3)sc2n1`, for which the Potency entry was “inactive”.
In the case of `Cn1c(C(=O)NCCCN2CCN(c3ccccc3F)CC2)cc2c(=O)n(C)c3ccccc3c21`, the Potency result was “inactive”.
With `CCCCCCCCCCOC(=O)Cn1c(COc2ccccc2C)[n+](C)c2ccccc21` the entry was “inactive”; with `Cc1onc(-c2ccccc2)c1C(=O)N1CCN(C)CC1`, “inactive”.
Turning to `CC(C)CCn1c(CN2CCN(C(=O)c3ccco3)CC2)nc2c1c(=O)n(C)c(=O)n2C`, the Potency result is “inactive”.
Consider `Oc1c(Cl)cc(Cl)c(Cl)c1Cc1c(O)c(Cl)cc(Cl)c1Cl`, for which the Potency was 3.16 µM (active).
As to `O=C(N/N=C/c1ccc(-c2ccc(Cl)c(C(=O)O)c2)o1)c1cc2c(ccc3ccccc32)o1`, the Potency was 10 µM (active).
For the molecule `Cc1ccc(N=C2NC(=O)/C(=C/C=C/c3ccco3)S2)cc1C`, the Potency was 5.01 µM (active).
As for `C#CCOCCOCCOCCNc1nc(N2CCN(C(=O)CCCCCCCCCCNC(=O)[C@@H](CCC(=O)O)n3cc(CCCCCN)nn3)CC2)nc(N2CCN(C(=O)CCCCCCCCCCNC(=O)[C@H]([C@@H](C)CC)n3cc(CCCCCN)nn3)CC2)n1`, the entry is “inactive”; as for `O=C(c1ccc([N+](=O)[O-])cc1)N(Cc1ccc(Cl)cc1)N1C(=O)CCCC1=O`, “inactive”.
Turning to `CCCCC1NC(C(=O)O)CS1` (centres undefined), the Potency entry is “inactive”.
As to `O=C(O)CCn1c(C2CCCCC2)nc2ccccc21`, the Potency entry was “inactive”.
